What all share (experiment): Cytotoxic Profiling of Annotated Libraries Using Quantitative High-Throughput Screening (AID 1296008); also: nearly all actives have a fitted effect of over 60% in size
Conditions in all cases: Five cell lines viability, CellTiter-Glo ATP luminescence, 48-72 h; max response: hits give low values

The subject of assay [1] is CRL-7250. The procedure, abridged:
(§1)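 Cells exposed to compounds for 48 or 72 hr at 37 degrees Celsius. Viability read as ATP-coupled luminescence with CellTiter-Glo after 10 min at room temperature.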

Assay [2] deals with HEK293. The essentials:
as §1

Assay [3] relates to HaCat. The essentials: as §1
The test system of assay [4] is KB-3-1. The essentials: as §1
Assay [5] has as its system NIH3T3. The essentials: as §1

Results filed as inconclusive are left out. Unmarked numbers belong to inactive results. The source made the active and inactive calls. Calls follow the shape of the dose curve; as a rule, active = well fitted inhibition curve with a large enough effect; inconclusive = small, poorly fitted or top-dose-only effect; inactive = flat fitted curve, though single readings scatter.

For 17 molecules, max response, Potency and outcome results are on record in PubChem BioAssay (NCATS).
% is scaled to controls: 0 for no effect and ±100 for the full control effect; potency is read from the fitted curve at half-maximal effect.

On to `CC1=CC(=O)CC(C)(CO)C1(O)/C=C/C(C)O[C@@H]1O[C@H](CO)[C@@H](O)[C@H](O)[C@H]1O` (stereo not given in full), for which the max response is -0.153% in assay [1]; -1.52% in assay [2]; 2.49% in assay [3]; -2.84% in assay [4]; -3.42% in assay [5].
For the molecule `NC(=O)c1cnc(NCCc2ccc(O)c(Cl)c2)nc1NCc1ccccc1`, the Potency in assay [1] is 7.31 µM (active); in assay [2], 6.51 µM (active); in assay [3], 14.6 µM (active); in assay [4], 16.4 µM (active); in assay [5], 5.17 µM (active).
For the molecule `CC1=C(C(=O)O)/C(=C\CO[C@@H]2O[C@H](CO)[C@@H](O)[C@H](O)[C@H]2O)C(OC(=O)/C=C/c2ccc(O)cc2)C1` (stereo not given in full), the max response in assay [1] was -18%; in assay [2], 0.858%; in assay [3], -26%; in assay [4], 8.61%; in assay [5], -19.1%.
Turning to `Cc1cc(N2CCN([C@@H]3CN[C@H](C(=O)N4CCSC4)C3)CC2)n(-c2ccccc2)n1`, the max response in assay [1] is -17.8%; in assay [2], -23.9%; in assay [3] it was -10.6%; in assay [4], -12.3%; in assay [5], -22.8%.
Regarding `C[C@H]1CC[C@@H]2N(C1)C[C@@H]1[C@H]([C@@H](O)[C@H](O)[C@]3(O)[C@H]1C[C@@]14OC5(O)[C@@H](C[C@@H](O)[C@@H]31)[C@]4(C)CC[C@@H]5O)[C@]2(C)O`, the molecule was called inactive in assay [1] and in assay [4]. Besides, the max response is -8.96% in assay [2], -17.6% in assay [3] and 0.156% in assay [5].
`CC(=O)N1CCN(Cc2ccc([C@H](C)Nc3nccc(N4C(=O)OC[C@@H]4C(C)C)n3)cc2)CC1`: the Potency in assay [1] is 0.92 µM (active). The max response is -108% in assay [2], -0.103% in assay [3], 2.58% in assay [4] and -9.86% in assay [5].
For the molecule `COC(=O)[C@H](O)[C@H]1C(C)(C)[C@H](OC(=O)C(C)C)[C@@]2(O)C(=O)[C@]1(C)C1CC[C@]3(C)C(CC(=O)O[C@H]3c3ccoc3)[C@]13O[C@@H]32` (stereo not given in full), the max response is -16.9% in assay [1], -5.39% in assay [2], -4.38% in assay [3] and -25.1% in assay [5]. Moreover, the call in assay [4] was inactive.
As to `C[C@@H]1O[C@@H](O[C@H]2[C@H](O)[C@@H](C(=O)O)O[C@@H](O[C@H]3CC[C@@]4(C)C(CC[C@]5(C)C4CC=C4C6CC(C)(C)CC[C@]6(C(=O)O)CC[C@]45C)C3(C)C)[C@@H]2O[C@@H]2OC[C@@H](O)[C@H](O)[C@H]2O)[C@H](O)[C@H](O)[C@H]1O` (stereo not given in full), the max response is 3.95% in assay [1]; -0.663% in assay [2]; -12.7% in assay [3]; 9.7% in assay [4]; 0.526% in assay [5].
Turning to `CC(=O)O[C@H]1CC(C)(C)CC2[C@@]13[C@H](O)C[C@]1(C)[C@@]2(CCC2[C@@]4(C)CC[C@H](O[C@@H]5OC[C@H](O[C@@H]6O[C@H](CO)[C@@H](O)[C@H](O)[C@H]6O[C@@H]6OC[C@@H](O)[C@H](O)[C@H]6O)[C@H](O)[C@H]5O[C@@H]5O[C@H](CO)[C@@H](O)[C@H](O)[C@H]5O)C(C)(C)C4CC[C@]21C)O[C@@H]3O` (stereo not given in full), the Potency in assay [1] is 2.46 µM (active); in assay [2] it was 1.95 µM (active); in assay [3], 3.48 µM (active); in assay [5], 2.76 µM (active). Besides, the max response in assay [4] was -24.8%.
Consider `Nc1ccc(-c2cccc3c(=O)cc(N4CCOCC4)oc23)cc1`, for which the Potency in assay [1] was 5.8 µM (active); in assay [2], 7.31 µM (active); in assay [3] it was 6.51 µM (active); in assay [4] it was 20.6 µM (active); in assay [5], 8.2 µM (active).
For the molecule `CC12CCC(C(OC3OC(COC4OCC(O)(CO)C4O)C(O)C(O)C3O)C1)C(C)(C)O2` (stereo not given), the max response was 2.4% in assay [1]; -9.12% in assay [2]; -11.8% in assay [3]; 1.72% in assay [4]; 0.27% in assay [5].
Consider `CC1=C(/C=C/C(C)=C\C=C\C(C)=C/C(=O)O)C(C)(C)CCC1`, for which the max response was -50.6% in assay [1], 0.159% in assay [2], -22.2% in assay [3] and 0.69% in assay [5]. The molecule was called inactive in assay [4].
With `CS(=O)(=O)N(CC(=O)NCC1CC1)c1cc(C(F)(F)F)ccc1Cl`, the max response in assay [1] was -0.912%; in assay [2] it was 0.809%; in assay [3], -2.56%; in assay [4], 5.98%; in assay [5] it was -6.39%.
As for `CC1=C2C3OC(=O)C(C)C3(O)CCC2(C)CCC1O` (stereo not given), the max response was -5.4% in assay [1]; -8.27% in assay [2]; -12.8% in assay [3]; 5.71% in assay [4]; -16.2% in assay [5].
On to `COc1c(C)c(OCC(O)C(C)(C)O)cc2c1COC2=O` (stereo not given), for which the max response in assay [1] is 4.27%; in assay [2], -24.2%; in assay [3] it was -8.24%; in assay [5], -1.75%. In assay [4], the molecule was classed as inactive.
Consider `CC1CC[C@]2(C(=O)O)CC[C@]3(C(=O)O)C(=CCC4[C@@]5(C)CC[C@H](O[C@@H]6O[C@H](CO)[C@@H](O)[C@H](O)[C@H]6O)C(C)(C)C5CC[C@]43C)C2C1C` (stereo not given in full), for which the max response was -9.19% in assay [1]; -4.94% in assay [2]; 4.65% in assay [3]; 6.73% in assay [4]; 2.56% in assay [5].
Turning to `O=C(O)Cc1ccc2oc(-c3ccc(NC(=O)/C=C/c4ccc(Br)cc4)c(F)c3)nc2c1`, the max response is 4.13% in assay [1]; -7.74% in assay [2]; 2.81% in assay [3]; 0.378% in assay [4]; 1.97% in assay [5].
